Screens (PubChem BioAssay)
Shown are actives, neighbours in structure and some others; about 7.6% of the full set was active somewhere.
Gal4-VP16 FLuc: counter-screen for ROR gamma inhibitors: Gal4-VP16 reporter; Drosophila S2 Gal4-VP16 UAS-luciferase, luminescence, 20 h; Potency, µM (highest dose often 53.6 µM), without a hit: top-dose activity, negative = inhibition, actives largely listed as inhibitors; 310,000 compounds, 3.5% hits;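 note: Gal4-VP16 expression switched on by copper sulfate through the metallothionein promoter; potency is the fitted concentration of half-maximal effect; % is set by controls: 0 for no effect and ±100 for the full control effect; nearly all actives have a fitted effect of over 50% in size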
ELG1 repair inh: ELG1-dependent DNA repair inhibition | HEK293T ELG1-luciferase reporter, luminescence, 16 h; DNA damage induced by 5-fluorouridine | Potency, µM (highest dose often 46.1 µM), for inactives: top-dose activity change, negative = inhibition, most hits filed as inhibitors | 330,000 compounds, 2.3% hits; note: potency is the fitted concentration of half-maximal effect; % is set by controls: 0 for no effect and ±100 for the full control effect; nearly all actives have a fitted effect of over 55% in size
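Quantitative HTS, concentration-response format. 2,000 cells/well co-treated with 5-fluorouridine and compound, 16 hr in 5% CO2 at 37 °C; ONE-Glo luminescence read after 30 min.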
BRCA1 expr up: increases BRCA1 expression; MCF7-BRCA1-FFLuc reporter, luminescence, 48 h; response scale: scaled: vehicle 0%, 10 µM genistein 100%; Potency, µM (series often up to 46.1 µM), for inactives: at the top dose activation, hits mostly activators; 380,000 compounds, 1.1% hits; AID 624202; note: potency is the fitted concentration of half-maximal effect; nearly all actives have a fitted effect of over 80% in size
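Reporter cells (MCF7, BRCA1 promoter-firefly luciferase) received library compounds across a concentration series for 48 h. End-point luminescence was measured and concentration-effect curves derived after normalization.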
p53 reactivation: mutant p53 re-activation in reporter cells; Potency, µM (titrated, usually from 92.2 µM), for the others: top-dose activity change, positive = activation, most hits filed as activators; H1299 p53-A138V BP100-luciferase reporter, luminescence, 24 h; 320,000 compounds, 0.063% hits; AID 504706; note: potency is the fitted concentration of half-maximal effect; % of control where 0% means no effect; nearly all actives have a fitted effect of over 45% in size
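H1299 (p53-null), stable ts p53-A138V + BP100-Luc; 1000 cells/well, Opti-MEM/10% FBS; cpd 4 pt, 1:5; 24 h, 37 deg C, 5% CO2; detection reagent 10 min RT; luminescence.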
Giardia killer: kills Giardia lamblia | 340,000 compounds, 0.15% hits | activity change, % at 7.66 µM, hits read low | Giardia lamblia trophozoite viability; in the data active = activity change below about -80%; inconclusive = between about -30% and that limit;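 note: parasites exposed to compound for two days anaerobically before the ATP read; % is set by controls: 0 for no effect and ±100 for the full control effect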
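ATP-content bioluminescence gauges trophozoite survival. Cells (100/well) receive compound and incubate anaerobically for 48 hrs at 37 deg C; detection reagent follows for 15-30 min at room temperature.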
RORg inh: blocks mouse ROR gamma transcriptional activity. Potency, µM (highest dose often 53.6 µM), without a hit: at the top dose activity change, negative = inhibition, actives largely listed as inhibitors. Drosophila S2 Gal4-RORgamma UAS-luciferase reporter, 20 h. 310,000 compounds, 5.4% hits. P51450; note: potency is the fitted concentration of half-maximal effect; % is set by controls: 0 for no effect and ±100 for the full control effect; nearly all actives have a fitted effect of over 60% in size
Target sequence (P51450 whole entry, looked up, the tested form may be a part): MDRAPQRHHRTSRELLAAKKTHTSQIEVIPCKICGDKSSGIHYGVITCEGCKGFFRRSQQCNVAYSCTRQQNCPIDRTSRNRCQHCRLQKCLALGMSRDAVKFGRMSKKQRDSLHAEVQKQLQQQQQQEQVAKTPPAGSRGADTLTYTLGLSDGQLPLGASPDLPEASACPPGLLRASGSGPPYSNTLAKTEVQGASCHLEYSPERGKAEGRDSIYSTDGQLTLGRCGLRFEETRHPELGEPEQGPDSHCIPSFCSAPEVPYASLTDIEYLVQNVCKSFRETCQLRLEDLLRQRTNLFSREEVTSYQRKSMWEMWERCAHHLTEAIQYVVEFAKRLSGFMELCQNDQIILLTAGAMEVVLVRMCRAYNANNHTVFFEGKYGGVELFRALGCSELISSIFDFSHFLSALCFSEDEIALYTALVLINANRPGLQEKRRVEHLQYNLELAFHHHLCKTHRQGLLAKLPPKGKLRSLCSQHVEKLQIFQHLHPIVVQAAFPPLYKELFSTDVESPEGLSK
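Stable Schneider cell line, Gal4 DNA-binding domain fused to ROR gamma, UAS-luciferase. Cmpd 1 hr RT → CuSO4 700 uM final → 20 hr RT → luciferase reagent 10 min → luminescence.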
The depositor's hits bear a star; ? = inconclusive; . = no result given; [ ] = dose if it differs, or a comment. Unless noted, calls come from the whole dose curve; as a rule, active = well fitted curve in the direction sought with a large enough effect; inconclusive = small, poorly fitted or top-dose-only effect, or another doubt; inactive = no such curve, though single readings can be large; an effect the other way counts as inactive or inconclusive.

SMILES	Gal4-VP16 FLuc	ELG1 repair inh	BRCA1 expr up	p53 reactivation	Giardia killer	RORg inh
CC/C(Cc1ccccc1)=N\NC(=O)c1cc([N+](=O)[O-])cc([N+](=O)[O-])c1	-14%	-8%	-21%	-6%	-8	7.9µM*
COC(=O)c1ccc2nc(NC(=O)C(C)C)sc2c1	-27%	?	2%	28%	0	?
NC(=S)NN=C1CCCCCCCCC1	.	.	-32%	.	5	.
COc1ccc(Cl)cc1S(=O)(=O)Nc1ccc(Cl)cn1	3%	15%	-20%	-5%	-12	3%
CNC(=O)c1c(NC(=O)c2nc3ccccc3s2)sc2c1CCC2	8.9µM*	?	.	?	.	7.1µM*
COc1ccccc1C(=O)NNC(=O)c1nn(Cc2ccccc2)c(=O)c2ccccc12	?	?	-70%	-1%	28	6.3µM*
COC(=O)c1ccc(CNC(=O)CSC(C)C(=O)Nc2cc(C)on2)cc1 (configuration not stated)	.	1%	5%	1%	12	.
O=C(Nc1ccc(F)cc1F)c1cc(S(=O)(=O)N2CCCCC2)c[nH]1	.	.	0%	.	.	.
N#C/C(=C\c1c[nH]c2ccccc12)C(N)=O	-7%	-22%	2%	2%	23	5%
O=C(NC(=S)NCC1CCCO1)c1ccccc1 (configuration not stated)	?	?	53%	?	-5	?
COC(C[C@H](O)C[C@H](O)[C@@H](C)OCc1ccccc1)OC	.	.	4%	.	-7	.
Cc1ccc(CONC(=O)c2ccccc2)cc1	-4%	?	2.2µM*	20%	15	-1%
Cc1ccc(C(C[N+](=O)[O-])c2c(N)n(C)c(=O)n(C)c2=O)cc1 (configuration not stated)	?	-7%	-21%	-16%	-14	13µM*
C/C(CCc1ccccc1)=N\NC(=S)NCCc1ccccc1	6.3µM*	-1%	-21%	1%	2	5µM*
Cn1c(SCCOc2ccc(Cl)cc2)nnc1-c1ccncc1	-13%	-11%	12%	-33%	-10	40%
COC(=O)c1c(NC(=O)c2c(OC)cccc2OC)sc2c1C(C(=O)OC)CC2 (configuration not stated)	6%	7%	-33%	-6%	-11	?
O=C(N/N=C/c1ccc(OC(=O)c2ccccc2)c([N+](=O)[O-])c1)c1ccc(O)cc1	?	-7%	-23%	2%	-1	8.9µM*
Cc1ccc(OCC(=O)N/N=C\c2ccc(-c3cccc(C(=O)O)c3)o2)c(C)c1	-12%	?	54%	?	7	22%
Cn1cc(S(=O)(=O)N2CCCCC2)cc1C(=O)N1CCN(c2ccccc2F)CC1	.	.	1%	.	.	.
CC(=O)Nc1ccc(CNc2nc3cc(-c4cccc(C(F)(F)F)c4)sc3c(=O)n2C)cc1	.	.	-18%	.	.	.
CCCC(=O)Nc1nnc(/C=C/c2ccc(OC)cc2)s1	25%	0%	5.6µM*	4%	-6	-29%
CCNc1nc(NC(C)CC)nc(ON=C(C)C)n1 (configuration not stated)	-20%	9%	-10%	10%	0	14µM*
c1ccc(OCCNc2ccn3nc(-c4ccco4)cc3n2)cc1	.	.	14µM*	.	.	.
Cc1nn(-c2ccccc2)c(/N=C/c2ccccc2O)c1-c1ccccc1	-4%	?	13µM*	?	-16	17%[10 µM]
COc1ccc(Cc2nnc(NC(=O)CSc3ccc(Cl)cc3)s2)cc1OC	?	?	.	-1%	.	13µM*
SMILES	Gal4-VP16 FLuc	ELG1 repair inh	BRCA1 expr up	p53 reactivation	Giardia killer	RORg inh
CC(=O)N1CCN(c2ccc(NC(=O)c3ccc(Cl)cc3)cc2)CC1	2%	-2%	1%	.	-3	4%
O=C(O)c1cccc(COc2ccc(CO)cc2Cl)c1	5µM*	?	-104%	-23%	-28	1.8µM*
S=C(NCc1ccccc1)Nc1ccc2cn[nH]c2c1	-1%	-14%	22%	4%	-8	-15%
CCc1ccc(CN(C)CC(O)COc2cccc3ccccc23)cc1 (configuration not stated)	-6%	-1%	-14%	-2%	0	-3%
O=C(N/N=C/c1ccccc1[N+](=O)[O-])c1ccc2c(c1)OCCO2	7.1µM*	?	-14%	8%	?	3.5µM*
Cc1ccc(NC(=S)/N=C(\N)Nc2nc(C)c3ccccc3n2)cc1C	1µM*	?	-78%	?	-6	1µM*
Cc1ccc(NC(=O)CN(C)C(=O)c2cccc(Br)c2)cc1	-3%	5%	-29%	-4%	3	?
Cc1ccc(/C=C/C(=O)NC(=S)N2CCN(C)CC2)cc1	13µM*	?	-9%	-1%	-5	14µM*
Cc1ccnc(NC(=O)CCCc2ccccc2)c1	1%	?	11µM*	?	1	0%
COc1cc(C(=O)Nc2cccc(OCc3cc(=O)n4cc(C)sc4n3)c2)cc(OC)c1OC	.	.	10%	.	.	.
COc1cnc(-c2ccccc2)[nH]c1=O	-6%	-5%	5%	2%	-16	18%
COc1ccc(NC(=O)NCc2ccccn2)cc1	-5%	?	8%	21%	15	25%
COc1ccc(OCC(=O)NC2CCCN(Cc3ccc(Cl)cc3)C2)cc1 (configuration not stated)	-2%	8.2µM*	-19%	-16%	-17	0%
N=C(CC(O)COc1ccccc1-c1ccccc1)N1CCCCC1 (configuration not stated)	-9%	.	.	.	.	-2%
COc1ccc(OC)c(NC(=O)CSc2nncc3ccc(OC)c(OC)c23)c1	?	21µM*	-20%	-10%	-12	2%
O=c1c2cc(Br)ccc2[nH]c(=S)n1Cc1cccnc1	?	-5%	3%	-3%	12	1.1µM*
COc1ccccc1NC(c1cccnc1)c1ccc2cccnc2c1O (configuration not stated)	?	?	9%	?	-20	11µM*
FC(c1nc2ccccc2[nH]1)C(F)(F)F (configuration not stated)	7%	10%	-2%	2%	-9	-11%
Cc1ccc(-c2ccccc2NC(=O)C2C3C=CC(C3)C2C(=O)O)o1 (configuration not stated)	4.5µM*	6%	2%	3%	-9	4.5µM*
Cc1cc(C(=O)COC(=O)c2ccc3c(c2)OCO3)c(C)n1CC1CCCO1 (configuration not stated)	5%	?	14%	-2%	-17	-15%
CCOC(=O)CNC(=O)c1ccc(C)cc1	-3%	9%	18%	1%	-10	43%
Cc1ccccc1-n1c(Cc2cccs2)n[nH]c1=S	?	15%	1%	-4%	6	1.4µM*
